Data: PubChem BioAssay AID463082 (The Scripps Research Institute Molecular Screening Center, 2010)
In all, about 330,000 compounds went through this assay and about 4,900 (1.5%) were called active. Shown is part of a subset that was picked to be rich in actives. A number with no mark means an inactive call.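 How the source made its calls: active means inhibition above the mean inhibition across the screen plus 3 SD (cut at about 25% in these data); inactive means the rest.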

Each compound was assayed against Platelet-activating factor acetylhydrolase (Homo sapiens) (UniProt Q13093) (assay: inhibition of plasma PAF acetylhydrolase – biochemical, fluorescence polarization, human, primary screen (AID 463082;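 further: inhibitors block binding of the rhodamine activity-based probe so polarization drops; 0% = enzyme with DMSO and 100% = wells lacking pPAFAH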)). Details: recombinant pPAFAH, FP-rhodamine probe fluorescence polarization; at 3.39 µM; stronger effect = higher value.
Platelet-activating factor acetylhydrolase (Homo sapiens), sequence (Q13093 whole entry, looked up): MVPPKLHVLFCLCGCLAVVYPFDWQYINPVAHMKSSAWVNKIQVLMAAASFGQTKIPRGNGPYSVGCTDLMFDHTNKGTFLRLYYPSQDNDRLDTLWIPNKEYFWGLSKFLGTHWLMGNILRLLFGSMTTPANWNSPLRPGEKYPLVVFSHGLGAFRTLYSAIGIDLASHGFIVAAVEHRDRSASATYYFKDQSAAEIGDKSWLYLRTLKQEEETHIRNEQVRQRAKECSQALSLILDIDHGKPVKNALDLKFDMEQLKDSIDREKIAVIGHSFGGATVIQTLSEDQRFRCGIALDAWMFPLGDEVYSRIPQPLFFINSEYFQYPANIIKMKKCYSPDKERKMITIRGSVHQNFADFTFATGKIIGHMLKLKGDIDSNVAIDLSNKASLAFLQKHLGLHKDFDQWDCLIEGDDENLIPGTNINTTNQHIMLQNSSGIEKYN

| SMILES | inhibition |
| --- | --- |
| C=CCOc1ccc(/C=C/C(=O)OCC(=O)NC2CCCCCC2)cc1 | 12% |
| COc1ccccc1C(CNC(=O)c1cccc(S(=O)(=O)Nc2ccc(F)cc2)c1)N(C)C (stereo not drawn) | 28.3% (active) |
| CC(NS(=O)(=O)c1ccc(OCC(=O)N2CCCC2)cc1)c1ccccc1 (stereo not drawn) | 14.5% |
| CCCCNC(=O)CCn1c(=O)c2ccccc2n(Cc2cc(C)ccc2C)c1=O | 1.95% |
| O=C(CN1C(=O)NC2(CCOc3ccccc32)C1=O)Nc1cccc([N+](=O)[O-])c1 (stereo not drawn) | 0.7% |
| O=C(/C=C/c1cccs1)c1cc(Cl)ccc1OC(=O)N1CCOCC1 | 42.8% (active) |
| O=c1oc2ccc(C#CC3(O)CCCCC3)cc2cc1-n1cc(-c2ccsc2)nn1 | -0.61% |
| CN(C)[C@@H]1C(=O)C(C(N)=O)=C(O)[C@@]2(O)C(=O)C3=C(O)c4c(O)ccc(Cl)c4[C@@H](O)[C@H]3C[C@@H]12 | 49.4% (active) |
| COc1cc(C2C(C#N)=C(N)Oc3n[nH]c(-c4ccccn4)c32)cc(OC)c1OC (stereo not drawn) | 2.74% |
| Cc1cccc(CCNS(=O)(=O)c2ccc3c(c2)NC(=O)CO3)c1 | 9.07% |
| Cc1snc(SCc2c(F)cccc2Cl)c1C#N | 24.7% (active) |
| C[C@H](CO)N1C[C@H](C)[C@@H](CN(C)C(=O)Nc2ccc3c(c2)OCO3)Oc2c(cccc2N(C)C)C1=O | 3.8% |
| Cc1ccc(C(=O)CN2C(=O)NC3(CCc4ccccc43)C2=O)c(C)c1 (stereo not drawn) | -8.87% |
| Cc1cc(/C=C(/C#N)C(=O)Nc2ccc(Cl)cc2)c(C)n1-c1cccnc1 | 0.95% |
| Cc1ccc(C2C3=C(Nc4[nH]n(-c5ccccc5)c(=O)c42)c2ccccc2C3=O)cc1 (stereo not drawn) | 34.5% (active) |
| O=C(N[C@@H]1C/C=C\C[C@@H](CC(=O)N(CCO)Cc2ccccc2)C(=O)N[C@H](Cc2ccccc2)COC1=O)OCC1c2ccccc2-c2ccccc21 | 7.18% |
| CCN(CC)C(=O)[C@H]1C[C@H](CC(=O)NCC23CC4CC(CC(C4)C2)C3)C(=O)N2CCc3c([nH]c4cc(CCC(=O)N(C)C)ccc34)[C@]12C | 27.5% (active) |
| Cc1ccc(C(=O)N/C(=C\c2ccco2)C(=O)NC2CCS(=O)(=O)C2)cc1 (stereo not drawn) | -1.45% |
| CCCCC1=CC2=CC(=O)C(C)(OC(=O)CC)C(=O)C2=CN1CCCOC(C)C (stereo not drawn) | -0.51% |
| CC(=O)Nc1ccc(Oc2ccc3c(c2)C(=O)NC3=O)cc1 | -0.12% |

| SMILES | inhibition |
| --- | --- |
| Cc1cccc(C(=O)Nc2ccc(C(=O)/C=C/c3cccs3)cc2)c1 | -9.49% |
| O=C(COC(=O)Cc1ccc([N+](=O)[O-])cc1)NC1CCCCCC1 | 12.4% |
| N#CC1(NC(=O)COC(=O)Cc2n[nH]c(=O)c3ccccc23)CCCCC1 | 0.43% |
| CCOc1ccc(N/C(N)=N/c2nc(C)c(C)c(=O)[nH]2)cc1 | 5.08% |
| NNC(=O)c1oc2nc(-c3ccccc3)cc(-c3ccco3)c2c1N | 37.4% (active) |
| COc1cccc(CNC(=O)CCC2CCCN(C(=O)c3ccc(F)c(Cl)c3)C2)c1 (stereo not drawn) | 42.8% (active) |
| O=C(CN1CCN(c2cccc(Cl)c2)CC1)Nc1ccc(S(=O)(=O)N2CCOCC2)cc1 | 5.13% |
| COCCOC(=O)c1sc(=S)n(CCOC)c1N | 27.2% (active) |
| Cc1ccc(CNC(=O)COc2ccc(S(=O)(=O)NC(C)C)cc2)cc1 | -3.29% |
| CC(C)NS(=O)(=O)c1ccc(OCC(=O)NC2CCCCCC2)cc1 | 6.56% |
| O=C(Nc1nc(-c2ccco2)c(-c2ccco2)s1)c1ccco1 | 43% (active) |
| Cc1csc(SCC(=O)Nc2sccc2C#N)n1 | 11.3% |
| Cc1ccc(NC(=O)C2CC(=O)N(c3ccc4c(c3)OCCO4)C2)cc1S(=O)(=O)N1CCCCCC1 (stereo not drawn) | 0.97% |
| COc1ccc(CNc2cc(C)cc(C)c2)cc1OC | 0.82% |
| Cc1ccccc1Nc1nnc(SCC(=O)c2cc3ccccc3o2)s1 | 2.17% |
| O=C(N/N=C\c1cc(Br)c(Br)o1)C1COc2ccccc2O1 (stereo not drawn) | -1.47% |
| Cc1cc(C)n(C(=O)c2ccc(C)c(S(=O)(=O)N3CCOCC3)c2)n1 | 2.24% |
| O=C(Nc1ccc2c(c1)OCO2)C1CC(c2c(F)cccc2Cl)=NO1 (stereo not drawn) | 1.16% |
| COc1ccc(C)cc1NC(=O)CSc1nnc(CC(=O)Nc2ccccc2F)n1C | 4.03% |
| Cn1nc(C(C)(C)C)c([N+](=O)[O-])c1C(N)=O | -0.25% |

| SMILES | inhibition |
| --- | --- |
| Cc1ccc(S(=O)Cc2ccc(C(=O)N3CCN(C4CCCCC4)CC3)o2)cc1 (stereo not drawn) | 4.39% |
| Cc1ccc(S(=O)(=O)N2CCN(C(=O)COC(=O)CNC(=O)c3ccc(C(C)(C)C)cc3)CC2)c(C)c1 | 18% |
| COCC(C)NC(=O)c1ccc(Cl)c(Cl)c1 (stereo not drawn) | 4.84% |
| O=C(COc1cccc2ccccc12)Nc1cc(S(=O)(=O)N2CCOCC2)ccc1N1CCOCC1 | 9.7% |
| CC(NS(=O)(=O)c1ccc(Br)cc1)C(=O)NCC1CCCO1 (stereo not drawn) | 1.93% |
| CCOC(=O)c1ccc(NC(=O)C2CC(=O)N(c3ccc4c(c3)OCCO4)C2)cc1 (stereo not drawn) | 29.3% (active) |
| Cc1ccc2nc(SCC(=O)Nc3cccc4ccccc34)nc(=O)n2c1 | 3.47% |
| COc1ccccc1C(=O)NCC(=O)NCCSc1ccc(Br)cc1 | 28.6% (active) |
| CCOc1ccc(C(C(=O)NCCOC)N(CCOC)C(=O)CCC(=O)Nc2ccccn2)cc1 (stereo not drawn) | 5.87% |
| CCC(C)NC(=O)CSC1=Nc2ccccc2C2=NC(CCC(=O)NCc3ccco3)C(=O)N12 (stereo not drawn) | 2.48% |
| COC(=O)CN1C(=O)[C@H]2[C@@H](/C=C/c3ccccc3)N3C(=O)CN(Cc4ccccc4)C(=O)[C@@]3(Cc3ccccc3)[C@H]2C1=O | 3.66% |
| Cc1ccc(S(=O)(=O)N2CCN(C(=O)COC(=O)c3c(C)cc(C)cc3C)CC2)c(C)c1 | 0.75% |
| Cc1cccc(C(=O)O)c1[N+](=O)[O-] | 1.3% |
| O=c1ccc2c(-c3ccccc3S(=O)(=O)O)c3ccc(O)c(O)c3oc-2c1O | 70% (active) |
| COc1ccc(C(=O)Nc2cc(C)c(NC(=O)c3ccccc3OC)cn2)cc1 | 2.94% |
| COCCNC(=O)c1snc2ccc(Cl)cc12 | -0.4% |
| CC1CCCCC1NC(=O)COC(=O)Cc1ccc(Br)cc1 (stereo not drawn) | 23.6% |
| CC(=O)c1ccc(NC(=O)CCc2nnc3ccc(NCc4ccco4)nn23)cc1 | -0.96% |
